Test [1] in a line: ATG_PBREM_CIS: Attagene CIS-FACTORIAL HepG2 Assay for human Phenobarbital-responsive Enhancer Module (PBREM) (AID 2282955). Particulars: HepG2 PBREM cis-reporter, Attagene multiplexed transcription; actives raise or lower the signal. In outline: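 HepG2, transient MRTU transfection, 24 h dosing; RNA → oligo(dT) RT → PCR → 6-FAM extension → HpaI → CE. Bidirectional fit vs DMSO.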

Test [2] can be described thus: ATG_PXRE_CIS: Attagene CIS-FACTORIAL HepG2 Assay for human Pregnane X Receptor Element (PXRE) (AID 2282957). The settings on record: HepG2 Attagene CIS-FACTORIAL PXRE reporter, mRNA; actives raise or lower the signal. The essentials: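 Cells: HepG2, transiently transfected reporter units under cis promoter control. Exposure: 24 h. Detection: reporter mRNA via RT-PCR/CE fluorescence; bidirectional fitting, DMSO-referenced.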

Test [3] can be described thus: ATG_Sox_CIS: Attagene CIS-FACTORIAL HepG2 Assay for human SRY-box transcription factor (SOX) (AID 2282960). The settings on record: HepG2 Attagene cis-factorial SOX reporter, mRNA; actives raise or lower the signal. In outline:
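Cells were transfected with reporter constructs under cis-regulatory promoters, then exposed to chemicals for 24 h. Reporter transcripts were quantified by fluorescence after RT-PCR and capillary electrophoresis; activity was fitted in both directions against DMSO.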

Test [4] addresses Transcription factor Sp1 (Homo sapiens) (UniProt P08047). Description: ATG_Sp1_CIS: Attagene CIS-FACTORIAL HepG2 Assay for human Specificity Protein 1 (Sp1) (AID 2282961). Particulars: HepG2 Sp1 cis-reporter transcription, actives raise or lower the signal. In outline:
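Measures mRNA induction of an Sp1-linked reporter in HepG2 cells 24 h post-dosing. Multiplexed reporters read by RT-PCR and capillary electrophoresis; DMSO serves as negative control and baseline.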

A short description of test [5]: ATG_SREBP_CIS: Attagene CIS-FACTORIAL HepG2 Assay for human Sterol Regulatory Element Binding (SREBP) (AID 2282962). Particulars: HepG2 Attagene cis-factorial SREBP reporter, mRNA; actives raise or lower the signal. In outline: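 Twenty-four hours after chemical dosing of transfected HepG2 cultures, reporter RNA was converted to cDNA, amplified, end-labelled with 6-FAM and resolved by capillary electrophoresis. Responses were fitted relative to DMSO.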

Test [6] concerns the target Signal transducer and activator of transcription 3 (Homo sapiens) (UniProt P40763). As to the kind of experiment: ATG_STAT3_CIS: Attagene CIS-FACTORIAL HepG2 Assay for human Signal Transducer and Activator of Transcription 3 (STAT3) (AID 2282963). Particulars: HepG2, Attagene cis-factorial STAT3 reporter transcription; actives raise or lower the signal. In outline:
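Values derive from bidirectional fits relative to DMSO of reporter mRNA levels, measured by RT-PCR with capillary electrophoresis, in HepG2 cells carrying transiently transfected cis-regulated reporter units and exposed 24 h.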

The nature of test [7]: ATG_TA_CIS: Attagene CIS-FACTORIAL HepG2 Assay for human TA Basal Promoter (AID 2282964). Particulars: HepG2 Attagene CIS-factorial TA basal promoter reporter; actives raise or lower the signal. In outline: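 Background-control readout: TA basal promoter reporter mRNA, fitted in both directions relative to DMSO. Measured by RT-PCR and capillary electrophoresis 24 hours after treating HepG2 human liver cells transiently carrying multiplexed cis-regulated reporter constructs.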

Test [8] is described as follows: ATG_TCF_b_cat_CIS: Attagene CIS-FACTORIAL HepG2 Assay for human T-Cell-Factor with beta-catenin (TCF/b-cat) (AID 2282965). The settings on record: HepG2 TCF/beta-catenin cis-reporter transcription, actives raise or lower the signal. The essentials:
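Cells of the HepG2 line carry transiently transfected reporter units whose promoters respond to endogenous factors. Twenty-four hours post-dosing, reporter mRNA induction is measured by fluorescent RT-PCR and capillary electrophoresis, with DMSO as baseline.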

Test [9] in a line: ATG_TAL_CIS: Attagene CIS-FACTORIAL HepG2 Assay for human TAL Basal Promoter (AID 2282966).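 Note: background control endpoint measuring basal TAL promoter reporter mRNA not a specific factor.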 The settings on record: HepG2 Attagene cis-factorial TAL promoter reporter; actives raise or lower the signal. The essentials:
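RT-PCR plus capillary electrophoresis quantifies reporter mRNA induction in transiently transfected HepG2 cells after 24 h chemical treatment. DMSO serves as negative control and baseline for bidirectional fitting.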

Test [10] is described as follows: ATG_TGFb_CIS: Attagene CIS-FACTORIAL HepG2 Assay for human Transforming Growth Factor (TGF) (AID 2282967). The settings on record: HepG2 Attagene CIS TGFb reporter, mRNA transcription; actives raise or lower the signal. In outline: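 Endogenous TGFB1-linked transcription factor activity read as reporter mRNA via RT-PCR and capillary electrophoresis, 24 h after dosing transiently transfected HepG2 cells. Gain or loss of signal fitted relative to DMSO.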

Test [11] has as its target Estrogen receptor (Homo sapiens) (UniProt P03372). As to the kind of experiment: ATG_ERa_TRANS: Attagene TRANS-FACTORIAL HepG2 Assay for human Estrogen Receptor alpha (ERa) (AID 2282970; active = hit-call score of the fitted dose curve at least 0.9, where 1 is the maximum). Particulars: HepG2 Attagene TRANS ERa GAL4 reporter, mRNA. The essentials:
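Cells: HepG2, transiently transfected. Construct: GAL4-UAS reporter units regulated by exogenous NR-Gal4 chimeras. Time: 24 h. Detection: reporter mRNA by RT-PCR, capillary electrophoresis, fluorescence. Baseline: DMSO, upward fitting.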

The target in test [12] is X-box-binding protein 1 (Homo sapiens) (UniProt P17861). Description: ATG_Xbp1_CIS: Attagene CIS-FACTORIAL HepG2 Assay for human X-box Binding Protein 1 (XBP1) (AID 2282972). The settings on record: HepG2 XBP1 cis-element reporter, Attagene multiplex; actives raise or lower the signal. The essentials:
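After a 24-hour chemical exposure of HepG2 cells carrying cis-regulated reporters, reporter mRNA levels are assessed. Quantification uses RT-PCR, 6-FAM labelling and capillary electrophoresis. Gain- or loss-of-signal is fitted against DMSO.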

Test [13] can be described thus: ATG_PPRE_CIS: Attagene CIS-FACTORIAL HepG2 Assay for human Peroxisome Proliferator-activated Response Element (PPRE) (AID 2282958). The settings on record: HepG2 PPRE cis-element reporter, Attagene transcription factor profiling; actives raise or lower the signal. In outline: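 Transcript-level reporter induction in transfected HepG2 cells after 24 h chemical exposure, quantified by fluorescence from RT-PCR products separated by capillary electrophoresis.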

A short description of test [14]: ATG_VDRE_CIS: Attagene CIS-FACTORIAL HepG2 Assay for human Vitamin D Receptor Element (VDRE) (AID 2282968). Particulars: HepG2 VDRE cis-reporter transcription, actives raise or lower the signal. In outline: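 Cell-based multiplexed reporter format in human liver HepG2 cells, 24 h post-dose. Fluorescence from capillary electrophoresis of reporter cDNA gives the signal, with DMSO as negative control and baseline.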

Test [15] concerns the target Nuclear receptor subfamily 1 group I member 3 (Homo sapiens) (UniProt Q14994). As to the kind of experiment: ATG_CAR_TRANS: Attagene TRANS-FACTORIAL HepG2 Assay for human Constitutive Androstane Receptor (CAR) (AID 2282969; active = hit-call score of the fitted dose curve at least 0.9, where 1 is the maximum;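 note: activators raise reporter mRNA above DMSO so AC50 marks induction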). Particulars: HepG2 Attagene TRANS-FACTORIAL CAR reporter. In outline: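 HepG2 cells transiently transfected with GAL4-UAS reporter units; TRANS format reads activity of exogenous chimeric NR-Gal4 protein. After 24 h dosing, reporter mRNA quantified by RT-PCR, 6-FAM labelling and capillary electrophoresis; gain of signal fitted against DMSO.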

Test [16] addresses Paired box protein Pax-6 (Homo sapiens) (UniProt P26367). Description: ATG_Pax6_CIS: Attagene CIS-FACTORIAL HepG2 Assay for human Paired Box 6 (PAX6) (AID 2282956). The settings on record: HepG2 CIS-FACTORIAL PAX6 reporter transcription, RNA readout; actives raise or lower the signal. In outline: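 After twenty-four hours of chemical exposure, transfected HepG2 cells are harvested for RNA. Cis-promoter reporter transcripts are amplified, fluorescently labelled and sized by capillary electrophoresis, with gain and loss of signal scored against DMSO.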

Test [17] can be described thus: ATG_RORE_CIS: Attagene CIS-FACTORIAL HepG2 Assay for human RAR-related Orphan Receptor Element (RORE) (AID 2282959). The settings on record: HepG2 Attagene cis-factorial RORE reporter, mRNA; actives raise or lower the signal. The essentials: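 Multiplexed reporter assay measuring mRNA induction from a cis promoter element in transiently transfected HepG2 cells after 24 h treatment. Detection via RT-PCR and capillary electrophoresis fluorescence; DMSO serves as baseline.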

Test [18] is described as follows: ATG_M_19_TRANS: Attagene TRANS-FACTORIAL HepG2 Assay for M19 Transcription Factor (Internal Marker) (AID 2282974; active = hit-call score of the fitted dose curve at least 0.9, where 1 is the maximum). The settings on record: HepG2 Attagene TRANS-FACTORIAL M19 internal marker reporter. The essentials: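 After transfection of HepG2 with GAL4-UAS-driven reporter constructs, cells are dosed for 24 h. Total RNA is reverse-transcribed, reporter sequences PCR-amplified and labelled, then HpaI-digested and sized by capillary electrophoresis.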

A short description of test [19]: ATG_GAL4_TRANS: Attagene TRANS-FACTORIAL HepG2 Assay for GAL4 (Internal Marker) (AID 2282976; active = hit-call score of the fitted dose curve at least 0.9, where 1 is the maximum). The settings on record: HepG2 Attagene TRANS GAL4 internal marker reporter. The essentials: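 In transfected human HepG2 liver cells dosed 24 h, GAL4 reporter mRNA serves as a baseline marker. Detection by RT-PCR with fluorescent capillary electrophoresis, activity fitted upward relative to DMSO.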

The values that follow come from PubChem BioAssay (EPA / NIEHS).

Broadly, the AC50 is the concentration giving half of the maximal activity seen.

Inconclusive results are not listed. Calls of active or inactive are those of the source. Rule for the calls, unless noted: active = hit-call score of the fitted dose curve at least 0.9, where 1 is the maximum; inactive = score below 0.9.

Chain of Estrogen receptor (Homo sapiens) (P03372 whole entry, looked up, the tested form may be a part): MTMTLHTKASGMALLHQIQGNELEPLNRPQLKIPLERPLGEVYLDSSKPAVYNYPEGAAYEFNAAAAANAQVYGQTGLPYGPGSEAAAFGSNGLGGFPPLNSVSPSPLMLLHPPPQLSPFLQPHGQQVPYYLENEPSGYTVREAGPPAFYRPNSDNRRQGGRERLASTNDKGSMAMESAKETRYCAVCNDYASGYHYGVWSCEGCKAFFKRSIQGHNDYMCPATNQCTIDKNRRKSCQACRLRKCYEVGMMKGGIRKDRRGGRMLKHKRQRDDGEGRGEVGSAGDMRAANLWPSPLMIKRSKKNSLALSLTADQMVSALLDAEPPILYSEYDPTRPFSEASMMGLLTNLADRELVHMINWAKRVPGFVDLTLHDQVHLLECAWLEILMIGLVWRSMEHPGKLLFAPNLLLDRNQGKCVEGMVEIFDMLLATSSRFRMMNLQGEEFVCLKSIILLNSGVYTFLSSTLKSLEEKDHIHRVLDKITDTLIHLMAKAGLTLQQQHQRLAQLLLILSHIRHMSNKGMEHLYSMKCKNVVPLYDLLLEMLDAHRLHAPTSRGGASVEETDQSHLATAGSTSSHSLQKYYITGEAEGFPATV
Chain of X-box-binding protein 1 (Homo sapiens) (P17861 whole entry, looked up): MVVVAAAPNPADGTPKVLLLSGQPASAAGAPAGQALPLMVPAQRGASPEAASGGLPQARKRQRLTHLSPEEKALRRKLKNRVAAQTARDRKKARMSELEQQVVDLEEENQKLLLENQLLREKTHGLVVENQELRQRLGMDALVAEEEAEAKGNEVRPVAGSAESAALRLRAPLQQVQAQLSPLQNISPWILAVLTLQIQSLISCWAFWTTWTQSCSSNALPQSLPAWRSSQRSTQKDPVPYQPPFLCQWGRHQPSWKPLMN
Chain of Signal transducer and activator of transcription 3 (Homo sapiens) (P40763 whole entry, looked up): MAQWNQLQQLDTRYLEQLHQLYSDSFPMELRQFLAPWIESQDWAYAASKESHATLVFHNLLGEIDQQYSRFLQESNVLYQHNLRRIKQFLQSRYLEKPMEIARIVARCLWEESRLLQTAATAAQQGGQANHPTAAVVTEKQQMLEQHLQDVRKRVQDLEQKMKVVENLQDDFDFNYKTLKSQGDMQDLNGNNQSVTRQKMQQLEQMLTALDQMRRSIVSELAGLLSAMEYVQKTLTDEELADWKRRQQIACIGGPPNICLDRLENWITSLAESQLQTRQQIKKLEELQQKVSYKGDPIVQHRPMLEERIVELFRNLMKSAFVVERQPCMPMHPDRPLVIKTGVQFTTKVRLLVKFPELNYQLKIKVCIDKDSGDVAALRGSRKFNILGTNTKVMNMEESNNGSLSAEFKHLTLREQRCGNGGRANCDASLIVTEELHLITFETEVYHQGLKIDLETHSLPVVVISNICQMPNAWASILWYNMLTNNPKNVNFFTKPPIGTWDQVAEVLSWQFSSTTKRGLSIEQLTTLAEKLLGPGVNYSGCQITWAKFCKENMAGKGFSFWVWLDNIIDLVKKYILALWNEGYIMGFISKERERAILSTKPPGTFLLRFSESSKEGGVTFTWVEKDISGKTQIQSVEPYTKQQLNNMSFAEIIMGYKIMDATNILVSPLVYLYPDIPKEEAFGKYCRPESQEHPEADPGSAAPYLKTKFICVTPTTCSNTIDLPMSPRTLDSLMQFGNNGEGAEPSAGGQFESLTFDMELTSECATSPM
Chain of Transcription factor Sp1 (Homo sapiens) (P08047 whole entry, looked up): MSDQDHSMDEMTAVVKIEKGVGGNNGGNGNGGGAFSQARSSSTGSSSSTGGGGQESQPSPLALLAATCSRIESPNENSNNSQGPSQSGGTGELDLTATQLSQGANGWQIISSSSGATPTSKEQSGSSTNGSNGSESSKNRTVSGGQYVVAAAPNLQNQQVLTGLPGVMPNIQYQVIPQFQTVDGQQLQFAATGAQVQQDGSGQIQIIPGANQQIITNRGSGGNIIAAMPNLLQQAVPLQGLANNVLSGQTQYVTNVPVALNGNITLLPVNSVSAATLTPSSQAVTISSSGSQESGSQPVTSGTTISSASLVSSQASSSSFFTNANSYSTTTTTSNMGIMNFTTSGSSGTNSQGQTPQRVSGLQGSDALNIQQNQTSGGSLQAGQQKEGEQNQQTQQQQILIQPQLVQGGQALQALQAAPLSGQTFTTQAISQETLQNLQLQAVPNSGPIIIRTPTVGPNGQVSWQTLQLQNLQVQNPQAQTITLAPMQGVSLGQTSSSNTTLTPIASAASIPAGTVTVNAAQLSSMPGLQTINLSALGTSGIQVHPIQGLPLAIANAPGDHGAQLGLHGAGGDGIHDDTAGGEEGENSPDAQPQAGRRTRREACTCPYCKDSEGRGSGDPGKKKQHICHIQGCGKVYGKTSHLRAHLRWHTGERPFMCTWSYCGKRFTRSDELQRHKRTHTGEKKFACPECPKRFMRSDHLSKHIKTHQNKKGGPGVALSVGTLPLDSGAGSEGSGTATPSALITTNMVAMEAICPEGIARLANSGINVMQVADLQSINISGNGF
Chain of Paired box protein Pax-6 (Homo sapiens) (P26367 whole entry, looked up): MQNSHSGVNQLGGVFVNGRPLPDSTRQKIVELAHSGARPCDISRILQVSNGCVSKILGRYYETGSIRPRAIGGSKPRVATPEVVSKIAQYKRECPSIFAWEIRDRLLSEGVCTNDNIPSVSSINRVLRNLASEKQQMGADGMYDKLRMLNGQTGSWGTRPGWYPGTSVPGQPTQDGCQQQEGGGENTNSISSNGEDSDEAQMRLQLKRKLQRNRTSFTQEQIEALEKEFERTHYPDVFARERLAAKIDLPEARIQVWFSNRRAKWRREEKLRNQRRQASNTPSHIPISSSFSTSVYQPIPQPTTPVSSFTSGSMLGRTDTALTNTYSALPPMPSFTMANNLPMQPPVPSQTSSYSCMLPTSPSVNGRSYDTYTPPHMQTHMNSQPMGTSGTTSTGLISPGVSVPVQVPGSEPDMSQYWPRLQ
Chain of Nuclear receptor subfamily 1 group I member 3 (Homo sapiens) (Q14994 whole entry, looked up, the tested form may be a part): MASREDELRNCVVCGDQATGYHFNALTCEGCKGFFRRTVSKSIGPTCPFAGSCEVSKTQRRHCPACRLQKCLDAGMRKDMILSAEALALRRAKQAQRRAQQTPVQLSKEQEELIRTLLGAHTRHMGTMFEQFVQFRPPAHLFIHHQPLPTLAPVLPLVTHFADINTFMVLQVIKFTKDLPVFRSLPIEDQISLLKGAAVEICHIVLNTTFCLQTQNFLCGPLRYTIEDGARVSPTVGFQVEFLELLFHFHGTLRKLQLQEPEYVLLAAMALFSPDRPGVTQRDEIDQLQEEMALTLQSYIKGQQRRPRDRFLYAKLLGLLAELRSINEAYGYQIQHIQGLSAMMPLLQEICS

Regarding `CC1=CCC(C(C)C)C=C1` (stereo not given), the result in [1], in test [3], in test [4], in test [5], in test [6] and in test [7] was inactive. Also, the molecule was classed as inactive in test [8], in test [9], in test [10], in test [11] and in [12]. For the same molecule, in test [2], the AC50 is 3.56 µM (active).

With `CC1=CC(C)C(C=O)CC1` (stereo not given), the result in test [1], in [13], in test [3], in [4], in test [5] and in test [6] was inactive. The outcome in test [8], in test [9], in test [10], in test [14], in test [15] and in [11] was inactive. Besides, the call in test [12] was inactive. The concentration at half-maximal activity (AC50) in test [2] was 27.7 µM (active).

Take `CC(C)C(=O)OCCc1ccccc1`: the call in [16], in [2], in test [13], in test [17], in [3] and in [4] was inactive. Further, the call in test [5], in [6], in [7], in [8], in test [9] and in [10] was inactive. Also, the molecule was classed as inactive in test [14], in test [11], in [12], in [18] and in [19].

For the molecule `CCCC1CCCC(=O)O1` (stereo not given), the outcome in test [1], in [2], in test [17], in test [3], in test [4] and in test [5] was inactive. In addition, the molecule was called inactive in test [6], in test [7], in test [8], in test [9], in test [11] and in test [12]. Besides, the result in test [18] was inactive. For the same molecule, in test [13], the AC50 is 11 µM (active).

In the case of `Nc1ccc(C(=O)O)cc1`, the result in test [1], in [2], in test [13], in test [3], in test [4] and in test [5] was inactive. The outcome in [6], in test [7], in test [8], in test [9], in test [10] and in test [11] was inactive. Also, the molecule was classed as inactive in test [18] and in test [19].

As for `Cc1noc(NS(=O)(=O)c2ccc(N)cc2)c1C`, the result in [1], in test [2], in [3], in test [4], in test [5] and in test [7] was inactive. Also, the outcome in test [8], in [9], in test [10], in [11] and in [12] was inactive.

For the molecule `Cc1ccc(S(=O)(=O)N=C=O)cc1`, the molecule was called inactive in test [16], in test [2], in test [13], in [17], in test [3] and in test [4]. Further, the outcome in [5], in test [6], in test [7], in test [8], in [9] and in [10] was inactive. Moreover, the result in [14], in test [11] and in test [19] was inactive.

For `CN1CCN(C)CC1`, the molecule was classed as inactive in test [16], in test [2], in [13], in test [17], in test [3] and in test [4]. Besides, the result in [5], in test [6], in test [7], in test [8], in test [9] and in [10] was inactive. For the same molecule, the molecule was classed as inactive in [14], in [11], in [12] and in test [18].

As for `CCCCCCCCCCCCc1ccc(O)cc1`, the result in test [16], in [13], in test [17], in test [3], in test [4] and in test [5] was inactive. Moreover, the molecule was called inactive in [6], in test [7], in [8], in test [9], in [10] and in test [14]. Also, the result in test [12], in test [18] and in test [19] was inactive. Further, the AC50 in test [2] is 1.53 µM (active); in test [11], 0.0847 µM (active).
